S1P4 antag: antagonists of human S1P4 receptor; S1P4-expressing cells, antagonist mode, reporter read-out; inhibition, % at 4.98 µM; hit rate 0.26% among 220,000; AID 1510; in the data active = inhibition above about 29%;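 also: 0% = wells stimulated with agonist and 100% = vehicle wells without agonist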
Target sequence (O95977 whole entry, looked up): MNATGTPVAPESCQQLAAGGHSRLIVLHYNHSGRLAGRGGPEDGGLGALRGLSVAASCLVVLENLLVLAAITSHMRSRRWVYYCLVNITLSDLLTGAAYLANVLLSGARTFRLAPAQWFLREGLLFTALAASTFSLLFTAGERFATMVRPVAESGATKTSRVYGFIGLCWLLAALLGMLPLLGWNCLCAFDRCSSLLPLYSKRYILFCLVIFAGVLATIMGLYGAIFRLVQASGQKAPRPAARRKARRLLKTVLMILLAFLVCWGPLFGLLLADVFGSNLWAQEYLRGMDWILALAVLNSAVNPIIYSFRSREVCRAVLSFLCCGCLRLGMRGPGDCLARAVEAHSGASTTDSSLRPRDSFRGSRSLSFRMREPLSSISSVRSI
EP2 antag: inhibitors of human EP2 prostaglandin E2 receptor. inhibition, % at 25 µM. C6 glioma cells expressing human EP2, cAMP TR-FRET; cells stimulated with saturating PGE2. P43116. hit rate 0.52% among 260,000. AID 1422;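 active = percent inhibition above 40 after rounding to a whole number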;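 also: rat C6 glioma host cells with rolipram phosphodiesterase inhibitor present; the protocol text gives 20 µM as final concentration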
Target sequence (P43116 whole entry, looked up): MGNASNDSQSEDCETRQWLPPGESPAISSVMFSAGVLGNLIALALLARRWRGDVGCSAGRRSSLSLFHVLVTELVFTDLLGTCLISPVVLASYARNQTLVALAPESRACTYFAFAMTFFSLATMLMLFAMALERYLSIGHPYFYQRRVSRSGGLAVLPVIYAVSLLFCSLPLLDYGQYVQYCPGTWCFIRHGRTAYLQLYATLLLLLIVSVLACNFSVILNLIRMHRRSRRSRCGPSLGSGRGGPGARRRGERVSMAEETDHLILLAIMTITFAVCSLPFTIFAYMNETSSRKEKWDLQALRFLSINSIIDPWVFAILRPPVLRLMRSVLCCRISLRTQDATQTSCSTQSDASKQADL
EP2 mod: modulates human prostaglandin E2 receptor EP2 signaling. P43116. EP2-expressing cells, cAMP HTRF FRET, PGE2 co-stimulation. induction, % at 25 µM. hit rate 0.83% among 260,000;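 active = compounds whose cAMP rise, as percent of the full-agonist control response, exceeds 60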;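 also: rat C6 glioma line stably carrying human EP2 under a CMV promoter; the protocol text gives 20 µM as final concentration; 100% = response of wells given 1 µM PGE2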
S1P4 ag: agonists of human S1P4 receptor; O95977; S1P4-expressing cell line, agonist reporter assay; activation, % at 4.98 µM; hit rate 0.35% among 220,000; in the data active = activation above about 11%;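 also: 0% = DMSO vehicle and 100% = reference agonist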
S1P3 antag-1: S1P3 (human) receptor antagonism; inhibition, % at 4.98 µM; hit rate 0.27% among 170,000; CHO S1P3 NFAT-BLA reporter, FRET fluorescence, antagonist mode; AID 485;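 active = inhibition above the plate cutoff, the mean inhibition of test wells on that plate plus 3 SD, cut at about 28% in these data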;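 also: cells challenged with S1P at its EC80 of 0.8 µM; blue over green emission ratio from cleaved BLA substrate after 4 h stimulation; 0% = S1P-stimulated wells and 100% = unstimulated DMSO-only wells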
S1P3 antag-2: confirmation of human S1P3 receptor antagonists; hit rate 30% among 240; CHO S1P3 NFAT-BLA reporter, FRET, antagonist mode; shares compounds with S1P3 antag-1; AID 1429; inhibition, % at 4.98 µM;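 active = inhibition above the hit threshold that was computed for the earlier primary screen, cut at about 30% in these data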;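 also: 0% = S1P-stimulated wells and 100% = unstimulated DMSO-only wells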
EP2 confirm: EP2 receptor cAMP induction, counter-screens negative; shares compounds with EP2 mod; C6 glioma EP2 cells, cAMP HTRF induction; plus low (about EC15) PGE2 agonist; calls only at 20 µM (by protocol); hit rate 47% among 1,300; AID 1080;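 active = cAMP induction above 50% in the main assay while under 30% in all four parallel counter assays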;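 also: rat C6 glioma cells stably expressing human EP2 receptor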
S1P4 antag cf: human S1P4 antagonism, confirmation; shares compounds with S1P4 antag; S1P4-expressing cell line, antagonist mode, reporter read-out; inhibition, % at 4.98 µM; hit rate 71% among 520; AID 1524; in the data active = inhibition above about 30%
S1P1 antag: counter-screen for S1P4 antagonists: antagonists of human S1P1 | inhibition, % at 4.98 µM | AID 1564 | hit rate 37% among 520 | cell-based S1P1 antagonist counterscreen, inhibition | shares compounds with S1P4 antag; in the data active = inhibition above about 40%;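 also: receptor stimulated with S1P near its EC80; 0% = agonist stimulated wells and 100% = vehicle only wells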
Starred values were filed as active, the others as inactive; i = inactive; · = no result given; + = active, no number. An excerpt weighted towards active compounds, which were near 1.9% of everything screened.

SMILES	S1P4 antag	EP2 antag	EP2 mod	S1P4 ag	S1P3 antag-1	others
CC(=O)OC(C)(C)/C=C/C(=O)[C@](C)(O)[C@H]1[C@H](O)C[C@@]2(C)[C@@H]3CC=C4[C@H](C[C@H](O)C(=O)C4(C)C)[C@]3(C)C(=O)C[C@]12C	67.3*	4.0	10.0	-1.4	73.8*	S1P3 antag-2=90.2*
Cc1ccc(C2=CCN(CC(=O)Nc3ccc(N(C)C)cc3)CC2)o1	·	·	-79.2	·	·
C[C@]12CCC3C(CC[C@H]4C[C@@H](Cl)CC[C@]34C)C1CCC2=O (stereo partly drawn)	·	11.6	64.4*	·	·	EP2 confirm=+
COc1cc(CN2CCN(C(=O)COc3ccc(C)cc3)CC2)cc(OC)c1OC	·	19.6	3.5	·	·
NC(=S)c1cn(C2OC(CO)C(O)C2O)c2ncnc(N)c12 (stereo not drawn)	100.2*	19.3	-22.9	0.3	86.0*	S1P3 antag-2=105.1*;S1P4 antag cf=112.2*;S1P1 antag=93.7*
C/C(N[O-])=C(\C)[N+]([O-])=[Rh][Cl].CC(=N\[O-])/C(C)=N/[O-].c1ccc([PH+](c2ccccc2)c2ccccc2)cc1	·	41.0*	26.5	·	·
O=[As](O)(O)c1ccc(N=Nc2ccc(O)cc2)cc1	2.0	2.3	-20.9	-1.5	4.3
NC(=O)c1c([N+](=O)[O-])no[n+]1[O-]	·	119.2*	-102.4	·	·
ClCC[N+]12CC[N+](CCCl)(CC1)C2 (tested in a mixture with another compound)	·	45.6*	12.6	·	·
CCC(CC)N1CCN(Cc2ccc(OC)c(OC)c2)CC1	·	16.2	-5.8	·	·
CC[C@]1(OC(=O)CN)C(=O)OCc2c1cc1n(c2=O)Cc2cc3ccccc3nc2-1	·	40.7*	22.1	·	·
CN(C)c1ncc(CN2C3CCC2CC(O)(c2ccccc2F)C3)cn1 (stereo not drawn)	·	7.5	-9.9	·	·
O=C(NC1CN2CCC1CC2)c1cc(-c2ccccn2)n[nH]1 (stereo not drawn)	·	4.1	11.1	·	·
C[C@@H]1O[C@H](O[C@H]2C[C@@H](O)[C@]3(CO)[C@@H]4[C@@H](O)C[C@]5(C)[C@@H](C6=CC(=O)OC6)CC[C@@]5(O)[C@H]4CC[C@@]3(O)C2)[C@@H](O)[C@H](O)[C@H]1O	·	42.5*	14.3	·	·
C[C@]12CCC3C(CC[C@H]4C[C@H](OS(=O)(=O)O)CC[C@]34C)C1CCC2=O (stereo partly drawn)	·	9.6	19.2	·	·
O=C1/C(=C\c2ccc(Cl)cc2)N2CCC1CC2	·	17.0	-109.7	·	·
CC(C)[C@H]1C(=O)O[C@H](C(C)C)C(=O)N(C)[C@@H](C(C)C)C(=O)O[C@H](C(C)C)C(=O)N(C)[C@@H](C(C)C)C(=O)O[C@H](C(C)C)C(=O)N1C	9.6	12.4	-16.2	0.3	70.4*	S1P3 antag-2=75.0*
COc1ccc(CC2c3cc(OC)c(OC)cc3CCN2C)cc1O (stereo not drawn)	-2.9	15.8	23.7	0.6	-23.2
Nc1ccc(NC2=NCCCS2)cc1	·	5.1	-6.6	·	·
CC(Cc1ccc(O)cc1)NCC(O)c1cc(O)cc(O)c1 (stereo not drawn)	·	7.2	82.4*	·	·
CCSC1=NN1c1nc(N)nc(C)c1CC	·	8.2	1.5	·	·
CCCCCn1c(N)c(C(=O)NCc2cccs2)c2nc3ccccc3nc21	-5.8	4.2	59.2	-0.4	·
N#CC(C#N)=NNc1ccc(-n2ccc(C(F)(F)F)n2)cc1	26.6	8.7	-60.8	-0.4	44.0*	S1P3 antag-2=45.1*
CC(C)C1(C)N=C(c2ncccc2C(=O)O)NC1=O (stereo not drawn)	0.8	7.6	72.2*	-3.1	·	EP2 confirm=i
CCOC(=O)c1cccc([P+](=O)O)c1	-14.3	9.2	4.7	0.4	-13.6
SMILES	S1P4 antag	EP2 antag	EP2 mod	S1P4 ag	S1P3 antag-1	others
CC[n+]1c(/C=C/C=C/c2ccc(N(C)C)cc2)sc2ccccc21	-6.0	114.7*	-155.0	0.6	-5.9
Cc1cc(OCC(=O)OC(C)C)c2c3c(c(=O)oc2c1)CCCC3	-9.5	1.9	65.6*	0.3	25.8	EP2 confirm=+
CCC(=O)O[C@H]1CCC2C3CCC4=CC(=O)CC[C@]4(C)C3CC[C@@]21C (stereo partly drawn)	·	9.9	76.9*	·	·	EP2 confirm=+
O=c1c2ccccc2nc(N2CCCC2)n1-c1ccc(Cl)cc1	-5.4	8.8	67.9*	1.3	10.1	EP2 confirm=+
CC[C@@]1(O)C(=O)OCc2c1cc1n(c2=O)Cc2cc3ccccc3nc2-1	26.9	5.6	-1.2	5.9	58.6*	S1P3 antag-2=69.8*
COc1cc2c(cc1OC)[C@@H]1C(=O)c3ccc4c(c3O[C@@H]1CO2)C[C@H](C(C)C)O4	4.6	12.4	-15.6	-1.8	38.4*	S1P3 antag-2=35.6*
O=C1NC(=O)N(Cc2ccccc2)C(=O)/C1=C/C=C/c1ccco1	4.4	105.7*	-56.1	-2.6	9.1
COc1ccc(-n2c(SC)nc3ccccc3c2=O)cc1	15.2	-1.8	26.1	-1.7	·
CC(C)COC(=O)c1ccccc1C(=O)OCC(C)C	·	18.2	23.9	·	·
O=C(CCCN1CCC2(CC1)C(=O)NCN2c1ccccc1)c1ccc(F)cc1	-6.9	26.9	-39.0	1.6	67.6*	S1P3 antag-2=59.0*
CC1CC(C)CN(C(=O)CN2C3CCC2CC(O)(c2ccco2)C3)C1 (stereo not drawn)	·	·	8.0	·	·
CN(N=O)c1ccc(O)c(O)c1	·	9.8	83.4*	·	·	EP2 confirm=i
Cc1ccc(OP(=O)(Oc2ccc(C)cc2)N2C=Cc3ccccc3[C@H]2C#N)cc1	·	42.5*	36.4	·	·
O=C(CN1C2CCC1CC(O)(c1ccccn1)C2)Nc1ccccc1F (stereo not drawn)	·	5.4	-7.0	·	·
CCn1nc(/C=C/c2ccccc2)nc2c(=O)n(C)c(=O)nc1-2	12.2	35.0	-101.1	3.3	74.5*	S1P3 antag-2=108.8*
CN(CC(=O)Nc1ccccc1-c1ccccc1)C1CCCCC1	-11.7	8.2	74.3*	0.2	·	EP2 confirm=i
CCCCCCCCCCCCCCCC[n+]1ccccc1	·	68.7*	-43.5	·	·
CC(=O)C1CCC2C3CCC4C[C@H](O)CCC4(C)C3C[C@H](O)C12C (stereo partly drawn)	·	12.2	-12.6	·	·
CC(c1cccc(F)c1)n1cc(C(=O)NC2CCCC2)nn1 (stereo not drawn)	·	8.4	-11.3	·	·
CNC(C(=O)c1ccccc1)C(OC)c1ccccc1 (stereo not drawn)	3.2	10.6	18.4	-1.7	-19.8
CN1CCC2(CC1)C(C#N)=C(N)NC(S)=C2C#N	-7.2	8.0	-1.9	-0.7	-5.8
O=C1NC(=S)NC(=O)C1=Cc1cccn1-c1ccc(O)cc1	-15.2	112.5*	-112.7	0.5	-15.5
C[C@@H]1O[C@@H](O[C@H]2C[C@@H](O)[C@]3(CO)[C@H]4[C@H](O)C[C@]5(C)[C@@H](C6COC(=O)C6)CC[C@]5(O)[C@@H]4CC[C@]3(O)C2)[C@H](O)[C@H](O)[C@H]1O (stereo partly drawn)	28.7	12.3	14.2	-0.5	-7.3
O=C(CN1C2CCC1CC(O)(c1ccccn1)C2)NC1CC1 (stereo not drawn)	·	·	-17.6	·	·
